# Screens (PubChem)
# IL1B secr inh: qHTS for Inhibitors of Inflammasome Signaling: IL-1-beta AlphaLISA Primary Screen. THP-1 LPS/ATP IL-1B secretion, AlphaLISA, 16 h; active compounds read low. activity change, % at 57.5 µM. 4.7% of 360,000 active. AID 743279, 2014; in the data active = activity change below about -50%; inconclusive = mostly about -30% to -49%
#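 THP-1 cells pretreated 1 hr with compounds (up to 57.5 uM final), then stimulated with LPS (250 ng/mL final) plus ATP (1.25 mM final); secreted IL-1B measured by AlphaLISA after 16 hr, decreased signal indicating inhibition.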
# Six1-Eya2 inh: qHTS Assay for Inhibitors of the Six1/Eya2 Interaction | 0.56% of 360,000 active | Homeobox protein SIX1 (Homo sapiens) + Protein phosphatase EYA2 (Homo sapiens), … | activity change, % (test concentration not listed) | AlphaScreen GST-Six1/His-Eya2 binding, biochemical; active compounds read low | AID 651725, 2012; in the data active = activity change below about -65%; inconclusive = mostly about -30% to -63%
#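 GST-Six1 + His-Eya2 (5X stock: 250/500 nM); Tris pH 8.0, 300 mM NaCl, 0.05% BSA, 0.02% Tween 20; GSH donor/Ni acceptor beads; 1 h 37 °C dark; AlphaScreen readout.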
# TDP1 block: qHTS Assay for Inhibitors of Tyrosyl-DNA Phosphodiesterase (TDP1). 0.28% of 350,000 active. Potency, µM (series often up to 130 µM), for the others: top-dose activity change, negative = inhibition, usual class: inhibitors. recombinant TDP1, AlphaScreen DNA substrate cleavage. AID 485290, 2010. Tyrosyl-DNA phosphodiesterase 1 (Homo sapiens), Q9NUW8; note: potency is the fitted concentration of half-maximal effect; nearly all actives have a fitted effect of over 40% in size
# Target sequence (Q9NUW8 whole entry, looked up): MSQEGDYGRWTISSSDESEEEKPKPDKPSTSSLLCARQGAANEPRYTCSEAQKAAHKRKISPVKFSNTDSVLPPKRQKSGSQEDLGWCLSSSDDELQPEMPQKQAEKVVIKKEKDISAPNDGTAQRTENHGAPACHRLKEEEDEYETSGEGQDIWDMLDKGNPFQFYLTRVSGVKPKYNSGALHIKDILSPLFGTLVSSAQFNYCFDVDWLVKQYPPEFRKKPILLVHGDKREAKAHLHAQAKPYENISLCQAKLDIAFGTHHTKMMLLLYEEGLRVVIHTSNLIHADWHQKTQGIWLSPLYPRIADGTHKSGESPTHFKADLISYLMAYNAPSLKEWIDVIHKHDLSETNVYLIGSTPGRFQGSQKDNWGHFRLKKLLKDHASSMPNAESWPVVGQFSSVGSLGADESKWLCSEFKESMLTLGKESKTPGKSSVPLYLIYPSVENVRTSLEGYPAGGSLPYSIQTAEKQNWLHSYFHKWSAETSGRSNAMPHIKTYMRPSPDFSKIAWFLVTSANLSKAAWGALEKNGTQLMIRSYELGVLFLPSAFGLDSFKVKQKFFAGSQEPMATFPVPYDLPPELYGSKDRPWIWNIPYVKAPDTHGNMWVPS
#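 AlphaScreen read-out: signal falls as enzyme removes the 3' tyrosine-FITC from a 5'-biotinylated DNA oligo (15 nM, 5 min, RT). Enzyme was E. coli-made recombinant Tdp1 at 1 nM, exposed to compound for 15 min beforehand; beads 10 ug/ml, 10 min.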
# DT40 TDP1 no CPT: qHTS for Inhibitors of human tyrosyl-DNA phosphodiesterase 1 (TDP1): qHTS in cells in absence of CPT. Potency, µM (titrated, usually from 46.2 µM), inactives show top-dose activity change, negative = growth inhibition, usual class: inhibitors. AID 686978, 2013. 15% of 420,000 active. DT40 Tdp1-/- hTDP1 cells, no CPT, ATP luminescence, 48 h; note: potency is the fitted concentration of half-maximal effect; nearly all actives have a fitted effect of over 55% in size
#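 Growth kinetics read by CellTiter-Glo luminescence after ≥48 hr at 37 °C. Cells: DT40 Tdp1-/- stably carrying human TDP1, 400 per well, compound exposure in the absence of CPT (DMSO vehicle).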
# TDP1 cell CPT: qHTS for Inhibitors of human tyrosyl-DNA phosphodiesterase 1 (TDP1): qHTS in cells in presence of CPT | chicken DT40 Tdp1-/-;hTDP1 cells + 20 nM CPT, ATP luminescence, 48 h | Potency, µM (titrated, usually from 46.2 µM), inactives show at the top dose activity change, negative = growth inhibition, hits mostly inhibitors | 12% of 420,000 active | AID 686979, 2013; note: potency is the fitted concentration of half-maximal effect; nearly all actives have a fitted effect of over 55% in size
#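 Chicken DT40 Tdp1-/- cells stably complemented with human TDP1 were seeded at 400 cells/well in medium containing 20 nM camptothecin, exposed to pin-transferred compounds, and grown at 37 °C for at least 48 hr. Viability was read as ATP luminescence.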
# CtBP-E1A blk: qHTS Assay for Inhibitors of the CtBP/E1A Interaction; CtBP / adenovirus E1A interaction (AlphaScreen); AlphaScreen GST-E1A/His-CtBP binding, 1536-well; active compounds read low; activity change, % (test concentration not listed); 0.49% of 340,000 active; AID 651724, 2012; in the data active = activity change below about -65%; inconclusive = mostly about -30% to -63%
#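 GST-E1A and His-tagged CtBP (125 nM each as 5X stock) were preincubated with pin-transferred compound for 2 h at 37 °C in the dark, then glutathione donor and nickel acceptor beads were added for 1 h before AlphaScreen reading.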
# * hit, by the source's call; ? = inconclusive; . = no result given; [ ] = dose if it differs, or a comment. In the library only some 18% were active in any assay of this set; here they are far more common. Unless noted, calls come from the whole dose curve; as a rule, active = well fitted curve in the direction sought with a large enough effect; inconclusive = small, poorly fitted or top-dose-only effect, or another doubt; inactive = no such curve, though single readings can be large; an effect the other way counts as inactive or inconclusive. % is set by controls: 0 for no effect and ±100 for the full control effect.
SMILES,IL1B secr inh,Six1-Eya2 inh,TDP1 block,DT40 TDP1 no CPT,TDP1 cell CPT,CtBP-E1A blk
COc1ccc(NC(=O)N2CCN(c3cccc(C(F)(F)F)c3)CC2)cc1,-1,0,-2%,7.3µM*,2.1µM*,43
Nc1ccc2ccccc2c1N=Nc1ccccc1,?,-76*,.,?,?,-77*
N#CCCSC(=S)C1CCCC1=N (stereo unspecified),-10,-21,.,?,-2%,-2
CCCCN(c1ccccc1)c1ncnc2c1cnn2-c1cccc(C)c1,.,.,2%,-12%,-22%,.
Cc1ccc(-c2csc(NC(=O)C3CSC4(C)CCC(=O)N34)n2)cc1 (stereo unspecified),13,-1,0%,-22%,-8%,13
CCCc1cc(=O)oc2cc(OCC(=O)NCCc3c[nH]c4ccc(OC)cc34)ccc12,-19,-3,.,15µM*,16µM*,-2
COc1ccc(NC2=CC(=O)CC(c3ccccc3)C2)c(OC)c1 (stereo unspecified),-11,-6,0%,3.3µM*,4.1µM*,-8
CCN(CC)C1Oc2cc3c(cc2C(c2cccc(OC)c2O)C1C)OCO3 (stereo unspecified),-25,-17,.,23µM*,?,-4
COc1ccc(Cc2noc(CN3CCC(c4ccncc4)CC3)n2)cc1OC,43,2,.,23µM*,21µM*,.
Cn1ccc2c(OCC(=O)Nc3cc(C(F)(F)F)ccc3Cl)cccc2c1=O,.,.,-3%,15µM*,26µM*,.
Cc1cccc(NC(=O)Nc2ccccn2)c1C,25,0,.,8%,-23%,-10
CCC(=O)Nc1nnc(S(=O)(=O)N(CC)c2ccc(OC)cc2)s1,19,3,.,-29%,-19%,.
COc1ccc(S(=O)(=O)N2CCCC(c3cc(C(=O)NCc4cccnc4)no3)C2)cc1 (stereo unspecified),3,1,.,?,23µM*,-2
COc1ccc(NC(=O)c2cc(-c3ccccc3O)n[nH]2)cc1Cl,-9,20,.,?,-15%,4
CCOc1ccc(C(=O)NCC(c2ccco2)S(=O)(=O)c2ccc(C)cc2)cc1 (stereo unspecified),.,.,0%,?,?,.
CCOc1ccc(-c2nnc(Nc3ccc(OC)c(C(=O)N4CCCCC4)c3)c3ccccc23)cc1,-19,-5,3%,16µM*,?,8
CC1C(=O)N(Cc2cn(CC3CCCCC3)nn2)CCS(=O)(=O)N1Cc1ccc(-c2ccc(F)nc2)cc1 (stereo unspecified),2,8,.,-24%,?,-6
OCC1OC(n2ccc3c2ncn2ncnc32)C(O)C1O (stereo unspecified),66,7,.,0.46µM*,0.37µM*,0
O=C(/C=C/c1ccccn1)c1cc(Cl)cc(Cl)c1O,-80*,-3,5%,?,?,-17
CCOc1ccc(NC(=O)CN2C(=O)NC(C)(c3ccc(OC(F)F)cc3)C2=O)cc1 (stereo unspecified),-67*,-8,2%,23µM*,18µM*,5
Cc1ccccc1-n1c(SCC(=O)N/N=C/C=C/c2ccccc2[N+](=O)[O-])nc2ccccc2c1=O,?,-25,8%,?,?,-22
COc1ccc(NC(=O)c2cc(F)cc(F)c2)cc1S(=O)(=O)N1CCCCC1,9,-1,1%,?,8%,-1
